# In PubChem BioAssay (NCI):
# About 83,000 compounds went through this panel and 20% of them were active in at least one assay; those are over-represented in the sample as a whole.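 Growth was measured after 48 h exposure to one concentration of compound in 96-well plates. Values under 10 count as active.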 A number with no mark means an inactive call. Activity calls are given as the source filed them.
# Assays:
# Assay in all cases: NCI-60 one-dose screen, 48 h (100 = growth as untreated, 0 = no growth, -100 = all killed)
# Conditions in all cases: 10 µM unless noted
# [1] = tested on: DU-145 prostate
# [2] = tested on: K-562 leukemia
# [3] = tested on: MALME-3M melanoma
# [4] = tested on: MDA-MB-231 breast
# [5] = tested on: RXF 393 renal
# [6] = tested on: SF-268 CNS
# [7] = tested on: SF-295 CNS
# [8] = tested on: SF-539 CNS
# [9] = tested on: UACC-257 melanoma
# [10] = tested on: M14 melanoma
# [11] = tested on: HCT-15 colon
# [12] = tested on: HT29 colon
# [13] = tested on: SNB-75 CNS
# [14] = tested on: SNB-19 CNS
# [15] = tested on: U251 CNS
# [16] = tested on: PC-3 prostate
# [17] = tested on: SK-MEL-5 melanoma
# [18] = tested on: UACC-62 melanoma
# [19] = tested on: LOX IMVI melanoma
# [20] = tested on: SK-MEL-28 melanoma
SMILES,growth [1],growth [2],growth [3],growth [4],growth [5],growth [6] [%],growth [7],growth [8],growth [9],growth [10],growth [11],growth [12],growth [13],growth [14] [%],growth [15],growth [16],growth [17],growth [18],growth [19],growth [20]
CC[C@]12C=CCN3CC[C@@]4(c5ccc(OC)cc5N(C)[C@H]4[C@@](O)(C(=O)OC)[C@@H]1OC(=O)CCC[P+](c1ccccc1)(c1ccccc1)c1ccccc1)[C@@H]32,18%,10.4%,-12.4% (active),1.29% (active),28.9%,19.2,23.3%,16.2%,-27.3% (active),17.7%,101%,2.42% (active),-4.39% (active),11,4.03% (active),2.13% (active),-91.5% (active),-59.3% (active),8.81% (active),20.9%
COc1ccc(-c2nc3c(N)c(CO)cnc3s2)cc1,86.6%,97.2%,101%,94.4%,74.7%,76.2,93.1%,89.7%,110%,99.4%,93.8%,97.7%,82.9%,97.2,88.6%,91.8%,82.7%,92.7%,81.9%,98.5%
Cn1c2c(c3ccc(Cl)c(Cl)c31)C(C#N)C(C)(C)NC2=O (stereo not given),106%,74.5%,90.4%,81.1%,76.4%,99.6,76.1%,86.2%,77.4%,90.3%,96.1%,88.5%,76.6%,91.8,91.1%,95.1%,5.3% (active),66.6%,84.4%,105%
CCCCCCCCCCCCCCCCCC1=NC(C)(C)CN1CC(C)O (stereo not given),34.5%,-25.7% (active),97.4%,-9.03% (active),66.4%,14.6,95.9%,19.9%,103%,36.6%,10.3%,-4.49% (active),97.8%,85.3,74%,53.4%,100%,105%,-83.1% (active),105%
CCN(CC)CCCN1C(=O)c2c(c(C)c3c(oc4ccc(O)cc43)c2C)C1=O,-58.8% (active),3.9% (active),87%,-80.9% (active),61.3%,66,109%,1.71% (active),102%,86.6%,-77.5% (active),-40.3% (active),90.4%,77.4,47.3%,79.7%,48.4%,96%,-95.8% (active),81.8%
CN(Cc1cc(Br)cc(Br)c1O)Cc1cc(Br)cc(Br)c1O,54.8%,21.3%,73.2%,39.6%,55.4%,45.3,32.1%,39.5%,46.8%,37.3%,22.2%,32.9%,61.5%,40.5,32.8%,39.5%,3.66% (active),18.8%,34.6%,74%
CC1(C)CC[C@]2(CO)CC[C@]3(C)[C@H](CC[C@@H]4[C@@]5(C)CCCNC(C)(C)[C@@H]5CC[C@]43C)[C@H]2[C@H]1O,94.5%,8.95% (active),78.5%,91%,92%,94.9,105%,74.9%,82.5%,95.1%,34.3%,17.6%,80.1%,97.6,56.1%,64.7%,92.8%,95.9%,69.4%,93.9%
COc1ccc(C2CC(c3cc(OC)c(OC)c(OC)c3)=NO2)cc1OCCCCOc1cc2c(cc1OC)C(=O)N1CCC[C@H]1C=N2 (stereo not given in full),13.4%,34.8%,-43.1% (active),11.7%,-67.1% (active),16.7,2.46% (active),-39% (active),24.6%,-16.2% (active),39.8%,-13.9% (active),-14.2% (active),16.5,4.05% (active),45.8%,-79.6% (active),-67.8% (active),-39.7% (active),-23.1% (active)
COc1ccc(-c2nn(-c3ccccc3)cc2/C=C/C(=O)NNC(=O)Nc2ccc(C)cc2)cc1,108%,78.3%,91.8%,83.5%,109%,102,99%,101%,95.7%,94.1%,97.1%,101%,96.5%,88.5,94.3%,89.6%,96.5%,89.3%,97.6%,115%
CO[C@H](C(=O)[C@@H](O)[C@@H](C)O)[C@@H]1Cc2cc3cc(O[C@H]4C[C@@H](O[C@H]5C[C@@H](O)[C@H](O)C(C)O5)[C@H](O)C(C)(O)O4)cc(O)c3c(O)c2C(=O)[C@H]1O[C@H]1C[C@@H](O[C@H]2C[C@@H](O[C@H]3C[C@@H](OC)[C@H](O)C(C)O3)[C@@H](O)C(C)O2)[C@H](O)C(C)O1 (stereo not given in full),17.5%,29.9%,-11.4% (active),25.1%,-35.1% (active),34.8,14.4%,9.92% (active),-16% (active),34.2%,92.8%,11.3%,24.5%,24.4,6.61% (active),26.3%,-56.8% (active),-39.5% (active),2.79% (active),3.39% (active)
COc1cc(-c2nc3c(ncc4ccc(=O)n(-c5ccccc5)c43)s2)cc(OC)c1OC,80.2%,90.5%,65.4%,64.1%,48.2%,69.1,90.4%,57.4%,101%,87.6%,78.6%,84.2%,56%,86.1,80.3%,56.9%,68.5%,78.7%,58.4%,78.3%
O=C(Cc1cccc(OC(F)(F)F)c1)Nc1ccc(CCCCc2nnc(NC(=O)Cc3ccccn3)s2)nn1,86.9%,45.7%,82.8%,84.6%,52.1%,78.7,60.6%,81.9%,92.9%,50.8%,89.6%,76.6%,78.6%,84.9,82.3%,17.5%,62.2%,63.5%,82.8%,93.8%
CN1CCN(c2ccc(NC(=O)c3cncnc3Nc3ccc(OCc4cccc(F)c4)c(Cl)c3)cc2)CC1,80.3%,1.91% (active),78.4%,-13.3% (active),55.5%,78.7,99.8%,43.3%,90.5%,-15.5% (active),-39.6% (active),-55.3% (active),68.3%,84.1,47%,68.1%,87.8%,48%,29.7%,81.1%
O=C(N=Nc1c(O)[nH]c2ccccc12)Nc1ccc(F)cc1,105%,85%,97.6%,94%,110%,104,95%,94.9%,93.9%,99.7%,97%,102%,91.3%,97,90.7%,85.9%,101%,79.3%,92.2%,108%
Nc1nc2c(c3ncccc13)C(c1cccc(Cl)c1)Cc1ncccc1-2 (stereo not given),21.5%,14%,67.7%,28.8%,10.7%,45.6,0.813% (active),-19.9% (active),63.6%,6.41% (active),22.2%,2.28% (active),32.5%,21.1,16%,18.3%,29.3%,22.1%,36.8%,63.9%
